PubChem BioAssay
Calls of active or inactive are those of the source.

Key:
Albumin (Bos taurus) = Albumin (Bos taurus) (UniProt P02769); test: compounds binding labelled BSA control protein – biochemical, small-molecule microarray, Alexa647 label, 635/667 nm fluorescence, artefact control for SMM control protein annotation, profiling panel (AID 1118); details: BSA-A647 binding, fluorescence 635 nm, higher = more signal;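 note: score merges 667 nm emission intensity and signal-to-noise per printed compound spot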
[1] = probe aXIP binding to arrayed compounds – biochemical, NeuroSMM set, 635/667 nm fluorescence, primary screen (AID 1119); details: small-molecule microarray, higher = more signal, called active from +8 up or from −8 down;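 note: probe is the protein aXip251-270 applied at 1 µg/mL to compound-printed slides; binding of probe to printed compounds measured as 667 nm fluorescence plus signal to noise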
[2] = probe aNOTCH3 binding on compound microarray – biochemical, small-molecule microarray, 635/667 nm fluorescence, primary screen (AID 1120); details: higher = more signal;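 note: probe is a biotin-tagged antibody raised against NOTCH3 rather than NOTCH3 protein; score merges spot fluorescence near 667 nm with spot signal to noise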
[3] = probe aNOTCH2 binding on compound microarray – biochemical, small-molecule microarray, 635/667 nm fluorescence, primary screen (AID 1121); details: higher = more signal;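 note: score merges feature fluorescence read at 667 nm with its signal to noise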
[4] = molecular target: Carbonic anhydrase 2 (Homo sapiens) (UniProt P00918); test: compounds binding carbonic anhydrase 2 – biochemical, small-molecule microarray, Alexa647-labelled CAII, profiling panel (AID 1122); details: CAII-A647 binding fluorescence, higher = more signal
[5] = COS7 lysate on small-molecule microarray, probe aHis, 635 nm (AID 1123); details: COS7 cell lysate, fluorescence, higher = more signal;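 note: z-score combines 667nm fluorescence intensity with signal-to-noise per printed compound spot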
[6] = probe aLAP1 signal on lysate-treated microarray – cell lysate, small-molecule microarray, COS7 lysate, primary screen (AID 1124); details: probe aLAP1, fluorescence, higher = more signal;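 note: lysate comes from COS7 cells expressing LAP1 and is applied at 0.3 µg/mL; score merges spot fluorescence near 667 nm with signal-to-noise over triplicate slides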
Sam68 (KHDRBS1) = test: compounds binding KHDRBS1 protein – biochemical, small-molecule microarray, 635 nm fluorescence, primary screen (AID 1125); details: higher = more signal;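 note: score merges 667 nm channel intensity with signal to noise over triplicate slides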
[7] = test system: Chordin-like protein 2 (CHRDL2); test: compounds binding chordin-like 2 – biochemical, small-molecule microarray, 635 nm fluorescence, primary screen (AID 1126); details: fluorescence 635 nm, higher = more signal;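 note: printed compound slides probed with Chrdl2 protein at 4 µg/mL for 1 h at 4 C; score merges 667 nm emission intensity with signal to noise over three replicate slides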
[8] = molecular target: Concanavalin-A (Canavalia ensiformis) (UniProt P02866); test: compounds binding concanavalin A lectin – biochemical, small-molecule microarray, Alexa647 label, 635 nm, artefact control for SMM control protein annotation, primary screen (AID 1127); details: ConA-A647 binding fluorescence, higher = more signal;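 note: z combines 667 nm emission intensity with signal-to-noise across three replicate slides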
[9] = compounds binding Alexa647 anti-His antibody – biochemical, small-molecule microarray, 635 nm fluorescence, artefact control for SMM control protein annotation, primary screen (AID 1128); details: higher = more signal;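 note: score merges feature fluorescence with signal-to-noise for each printed compound spot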
[10] = test system: Human papillomavirus type 1a E7 protein (residues 1-88); test: HPV1a E7 small-molecule binders, primary screen, biochemical, small-molecule microarray, residues 1-88, 635 nm (AID 1129); details: small-molecule microarray binding, fluorescence 635 nm; higher = more signal
[11] = molecular target: Focal adhesion kinase 1 (Homo sapiens) (UniProt Q05397); test: PTK2 protein binding on printed compound slides – biochemical, small-molecule microarray, 635/667 nm fluorescence, BSA, DTT, primary screen (AID 1130); details: 635 nm fluorescence, higher = more signal;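 note: composite of spot emission at 667 nm and signal to noise over triplicate slides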
[12] = test system: Fibrinogen (Alexa647-labelled); test: Alexa647-fibrinogen binding to printed small molecules – biochemical, small-molecule microarray, 635/667 nm fluorescence, artefact control for SMM control-protein annotation, profiling panel (AID 1131); details: fibrinogen-A647 binding fluorescence, higher = more signal;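 note: z-score merges 667 nm fluorescence with per-spot signal-to-noise over triplicate slides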
[13] = molecular target: Follistatin (Homo sapiens) (UniProt P19883); test: FST protein binding to printed compounds – biochemical, small-molecule microarray, 635/667 nm fluorescence, primary screen (AID 1132); details: 635 nm fluorescence, higher = more signal
[14] = molecular target: Fibroblast growth factor 2 (Homo sapiens) (UniProt P09038); test: basic fibroblast growth factor binding to printed compounds – biochemical, small-molecule microarray, 635/667 nm fluorescence, primary screen (AID 1133); details: FGF2, fluorescence 635/667, higher = more signal
[15] = JC-1 mitochondrial potential readout, lung cancer cells – cell-based, A549, JC-1 fluorescence, basal, 24 h, 100 nL, profiling panel (AID 1138); details: higher = more signal;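 note: A549 lung adenocarcinoma cells under basal conditions with no added stimulus; test concentration not given here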
Lefty1 = Lefty1 protein binding to printed compounds – biochemical, small-molecule microarray, 635/667 nm fluorescence, primary screen (AID 1139); details: fluorescence 635/667, higher = more signal
[16] = test system: wheat germ agglutinin (Triticum aestivum), Alexa647-labelled; test: Alexa647-WGA lectin binding to printed small molecules – biochemical, small-molecule microarray, 635/667 nm fluorescence, artefact control for SMM control-protein annotation, profiling panel (AID 1140); details: WGA-A647 binding, 635 nm fluorescence, higher = more signal;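 note: score merges 667 nm feature emission with signal to noise over triplicate slides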
[17] = molecular target: Luciferin 4-monooxygenase (Photinus pyralis) (UniProt P08659); test: inhibition of purified Photinus pyralis luciferase – biochemical, luminescence, purified enzyme, 2006 set, primary screen (AID 1141); details: purified firefly luciferase, SteadyGlo luminescence, 30 min; higher = more signal, called active from +8 up or from −8 down;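 note: cell-free assay with purified firefly luciferase at 100 ng per well in PBS; test concentration not given here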
Chain of Luciferin 4-monooxygenase (Photinus pyralis) (P08659 whole entry, looked up): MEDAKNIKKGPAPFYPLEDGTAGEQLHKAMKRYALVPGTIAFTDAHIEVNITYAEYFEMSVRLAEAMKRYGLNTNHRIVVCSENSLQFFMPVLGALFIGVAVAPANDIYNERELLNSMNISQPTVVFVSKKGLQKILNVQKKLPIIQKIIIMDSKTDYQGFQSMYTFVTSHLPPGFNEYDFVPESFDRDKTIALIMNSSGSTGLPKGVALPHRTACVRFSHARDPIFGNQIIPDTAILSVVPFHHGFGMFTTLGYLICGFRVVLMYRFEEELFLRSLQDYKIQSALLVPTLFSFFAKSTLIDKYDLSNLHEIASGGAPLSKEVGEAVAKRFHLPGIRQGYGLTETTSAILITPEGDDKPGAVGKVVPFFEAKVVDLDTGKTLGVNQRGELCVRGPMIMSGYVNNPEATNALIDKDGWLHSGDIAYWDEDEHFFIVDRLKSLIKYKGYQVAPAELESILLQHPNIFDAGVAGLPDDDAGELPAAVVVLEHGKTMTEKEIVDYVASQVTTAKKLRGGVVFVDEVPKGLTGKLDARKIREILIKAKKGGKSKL

Chain of Fibroblast growth factor 2 (Homo sapiens) (P09038 whole entry, looked up): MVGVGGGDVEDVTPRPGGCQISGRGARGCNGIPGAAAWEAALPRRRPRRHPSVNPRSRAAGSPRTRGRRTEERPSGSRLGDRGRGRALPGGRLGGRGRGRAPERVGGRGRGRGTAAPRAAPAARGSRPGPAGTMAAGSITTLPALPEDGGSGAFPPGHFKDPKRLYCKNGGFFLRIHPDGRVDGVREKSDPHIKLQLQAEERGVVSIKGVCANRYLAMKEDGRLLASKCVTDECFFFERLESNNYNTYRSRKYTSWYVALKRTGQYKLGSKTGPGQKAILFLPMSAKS
Chain of Concanavalin-A (Canavalia ensiformis) (P02866 whole entry, looked up): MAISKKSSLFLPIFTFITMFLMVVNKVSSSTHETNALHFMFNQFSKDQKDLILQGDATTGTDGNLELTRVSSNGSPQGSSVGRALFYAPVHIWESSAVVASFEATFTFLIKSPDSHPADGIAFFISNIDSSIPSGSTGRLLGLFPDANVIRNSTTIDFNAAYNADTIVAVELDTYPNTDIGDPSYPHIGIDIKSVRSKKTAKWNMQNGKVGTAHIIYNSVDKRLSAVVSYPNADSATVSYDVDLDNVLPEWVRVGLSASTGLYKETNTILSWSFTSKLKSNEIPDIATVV
Chain of Albumin (Bos taurus) (P02769 whole entry, looked up): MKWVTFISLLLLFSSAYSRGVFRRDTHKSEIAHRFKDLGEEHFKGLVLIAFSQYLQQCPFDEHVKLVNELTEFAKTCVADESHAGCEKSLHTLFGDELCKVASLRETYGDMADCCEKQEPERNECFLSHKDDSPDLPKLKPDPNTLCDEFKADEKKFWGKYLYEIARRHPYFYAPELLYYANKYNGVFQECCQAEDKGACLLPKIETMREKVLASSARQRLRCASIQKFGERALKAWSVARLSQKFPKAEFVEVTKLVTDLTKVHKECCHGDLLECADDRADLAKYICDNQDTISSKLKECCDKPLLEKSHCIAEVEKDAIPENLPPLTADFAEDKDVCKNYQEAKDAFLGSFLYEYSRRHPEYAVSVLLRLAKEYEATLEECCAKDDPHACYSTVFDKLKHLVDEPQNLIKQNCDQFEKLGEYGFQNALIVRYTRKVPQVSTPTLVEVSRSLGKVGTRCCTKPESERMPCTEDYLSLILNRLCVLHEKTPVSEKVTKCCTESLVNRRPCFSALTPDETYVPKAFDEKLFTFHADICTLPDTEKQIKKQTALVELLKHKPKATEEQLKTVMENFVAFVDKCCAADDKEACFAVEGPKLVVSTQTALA
Chain of Follistatin (Homo sapiens) (P19883 whole entry, looked up): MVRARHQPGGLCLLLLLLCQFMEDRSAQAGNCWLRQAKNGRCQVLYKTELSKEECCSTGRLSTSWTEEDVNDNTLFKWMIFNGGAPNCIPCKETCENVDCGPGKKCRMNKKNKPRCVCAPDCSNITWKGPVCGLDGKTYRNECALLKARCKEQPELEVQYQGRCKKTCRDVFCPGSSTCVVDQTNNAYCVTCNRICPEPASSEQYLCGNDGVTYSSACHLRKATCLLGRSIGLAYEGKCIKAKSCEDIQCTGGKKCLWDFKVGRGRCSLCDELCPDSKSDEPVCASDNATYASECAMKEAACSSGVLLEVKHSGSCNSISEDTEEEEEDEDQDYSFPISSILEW
Chain of Focal adhesion kinase 1 (Homo sapiens) (Q05397 whole entry, looked up): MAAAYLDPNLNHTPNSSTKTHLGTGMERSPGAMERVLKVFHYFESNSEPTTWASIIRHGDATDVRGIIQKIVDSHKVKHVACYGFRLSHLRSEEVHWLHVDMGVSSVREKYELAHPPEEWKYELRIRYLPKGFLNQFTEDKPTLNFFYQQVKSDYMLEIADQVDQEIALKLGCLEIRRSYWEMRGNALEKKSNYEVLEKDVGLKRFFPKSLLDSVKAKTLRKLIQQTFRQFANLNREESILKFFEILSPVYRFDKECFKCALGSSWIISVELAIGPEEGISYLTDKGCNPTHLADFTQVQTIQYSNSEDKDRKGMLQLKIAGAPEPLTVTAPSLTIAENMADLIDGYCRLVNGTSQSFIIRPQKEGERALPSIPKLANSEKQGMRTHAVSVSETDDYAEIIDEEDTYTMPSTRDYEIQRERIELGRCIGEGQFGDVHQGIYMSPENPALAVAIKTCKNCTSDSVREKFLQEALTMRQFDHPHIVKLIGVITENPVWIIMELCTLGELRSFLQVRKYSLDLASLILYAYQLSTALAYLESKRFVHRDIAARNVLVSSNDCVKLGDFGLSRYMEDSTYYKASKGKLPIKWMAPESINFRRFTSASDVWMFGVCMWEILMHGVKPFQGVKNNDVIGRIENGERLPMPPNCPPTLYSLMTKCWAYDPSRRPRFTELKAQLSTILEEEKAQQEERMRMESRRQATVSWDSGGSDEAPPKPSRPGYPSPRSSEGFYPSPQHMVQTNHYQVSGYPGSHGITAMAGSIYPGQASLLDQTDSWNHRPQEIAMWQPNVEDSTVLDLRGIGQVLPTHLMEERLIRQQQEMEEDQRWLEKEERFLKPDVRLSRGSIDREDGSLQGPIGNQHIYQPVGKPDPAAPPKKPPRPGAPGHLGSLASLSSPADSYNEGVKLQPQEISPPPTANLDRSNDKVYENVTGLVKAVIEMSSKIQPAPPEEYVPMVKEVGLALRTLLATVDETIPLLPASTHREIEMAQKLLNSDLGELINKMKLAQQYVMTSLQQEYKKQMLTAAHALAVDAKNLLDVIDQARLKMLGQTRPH

| SMILES | composite z-score (Albumin (Bos taurus)) | composite Z-score [1] | composite z-score [2] | composite z-score [3] | composite z-score [4] | composite z-score [5] | composite z-score [6] | composite z-score (Sam68 (KHDRBS1)) | composite z-score [7] | composite z-score [8] | composite z-score [9] | composite z-score [10] | composite z-score [11] | composite z-score [12] | composite z-score [13] | composite z-score [14] | z-score [15] | composite z-score (Lefty1) | composite z-score [16] | z-score [17] |
| --- | --- | --- | --- | --- | --- | --- | --- | --- | --- | --- | --- | --- | --- | --- | --- | --- | --- | --- | --- | --- |
| CCc1cc2c(nc1CC)CCN(CCC(C)=NO[C@H](C)c1cn([C@@H]3COC[C@H]3O)nn1)C2 | -0.559 | 0.577 (inactive) | -0.005 | -0.0554 | 0.202 | -0.394 | 0.111 | 0.325 | 0.61 | -0.178 | -0.0963 | -0.139 | -0.162 | 0.522 | 0.523 | 0.305 | 0.537 | 0.204 | 0.199 | 0.221 (inactive) |
| COC(=O)[C@@H]1CC[C@H](C)[C@@H](c2ccc(C)cc2)N1C(=O)c1ccc(C=NO[C@H](C)c2cn([C@@H]3COC[C@H]3O)nn2)cc1 | 0.56 | -0.359 (inactive) | -0.125 | -0.117 | 0.311 | 0.81 | -0.0293 | 1.21 | 0.389 | 0.581 | -0.684 | 1.13 | 0.155 | 0.677 | 0.353 | 0.502 | -0.662 | 0.551 | 0.145 | 0.411 (inactive) |
| CC(=O)OC[C@H]1OC(ON=CC[C@@H]2C=C[C@H](OC(C)=O)[C@@H](COC(C)=O)O2)[C@H](OC(C)=O)[C@@H](OC(C)=O)[C@@H]1OC(C)=O (stereo not given in full) | 0.0478 | 0.359 (inactive) | 0.144 | -0.14 | -0.451 | -0.011 | 0.31 | 1.14 | -0.794 | 0.215 | 2.8 | 0.268 | 0.282 | 0.106 | -0.494 | 0.0994 | -0.99 | -0.101 | -0.223 | 1.11 (inactive) |
